PTK2B oligo ant – blocks oligomerization of human Pyk2 in cells | Q293 cells, Pyk2 FERM NanoBiT luminescence; hits give low values | 0.83% of 99,000 active | z-score (the deposit names both 25 µM and 10 µM);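 active means Z-score of -3 or lower, scaled per plate to the spread of control and sample wells; inactive means z-score above -3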;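 further: negative z-score means lost luminescence so less FERM oligomerization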
CYP2C9 activ – activators of human CYP2C9; P11712; recombinant CYP2C9, luciferin-H conversion, luminescence; hits give high values; factor 1 = untreated enzyme, 0 = blocked; activation factor at 5 µM; 1.4% of 96,000 active;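 active means activation factor of 2 or more for CYP2C9 at a 5 µM dose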;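 further: 0 = sulfaphenazole-blocked wells and 1 = vehicle-only wells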
CYP2C19 inh – inhibitors of human CYP2C19; 21% of 96,000 active; inhibition, % at 5 µM; CYP2C19 Supersomes, luciferin-H EGE luminescence, 30 min;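 active means CYP2C19 inhibition above a set limit at 5 µM in the primary screen, cut at about 50% in these data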;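 further: plate controls were negative control wells for no effect and 2.5 mM tranylcypromine positive control for full effect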
CYP2C19 activ – increases human CYP2C19 enzyme activity; P33261; recombinant CYP2C19, luciferin-H EGE luminescence; hits give high values; 0 = fully inhibited enzyme, 1 = untreated enzyme; activation factor at 5 µM; 96,000 tested, under 10 active; AID 1025;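 active means activation factor of at least 2 at 5 µM in the primary screen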;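 further: 0 = wells with 2.5 mM tranylcypromine and 1 = vehicle-only wells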
CYP2C9 inhib – human CYP2C9 inhibition. P11712. CYP2C9 Supersomes, luciferin-H conversion, luminescence. inhibition, % at 5 µM. 20% of 96,000 active;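 active means blocking of liver enzyme CYP2C9 beyond about 50% at 5 µM, limit read from the data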
Cav32 inh – inhibitors of human Cav3.2 T-type calcium channel; O95180; Cav3.2-expressing cells, Fluo-4 calcium fluorescence FDSS; hits give low values; B-score at 10 µM; 4% of 100,000 active; AID 449739;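 active means single-dose well whose peak fluorescence ratio is a statistical outlier from its plate by either plate-standardised score or position-corrected B-score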
Numbers without * were called inactive; / = no result shown. Sampled rows, rich in hits. Any-hit rate of the full collection: about 27%.

SMILES | PTK2B oligo ant | CYP2C9 activ | CYP2C19 inh | CYP2C19 activ | CYP2C9 inhib | Cav32 inh
CCC(C)NS(=O)(=O)c1ccc(S(=O)(=O)N(CC(=O)Nc2ccccc2)CC2CCCO2)cc1 (stereo not drawn) | -0.88 | 0.1 | 41.4 | 0.6 | 92.2* | -2.98
CCOC(=O)N1C2=NC(C(=O)OC)=C(C(=O)OC)[C@@H]3N(C)c4ccccc4[C@]23C[C@H]1C(=O)OC | / | / | / | / | / | 0.385
CC(C)CC(c1nnnn1C(C)C)N1CCN(c2ccccc2)CC1 (stereo not drawn) | -0.63 | 0.3 | 22.1 | 0.8 | 67.5* | -0.0851
CC1CC(=O)c2cn3c(nc2C1)nc1ccccc13 (stereo not drawn) | 0.36 | 1 | -9.7 | 1.1 | -3.6 | 0.842
O=C(Nc1ccccc1)NC1(C(=O)NCCCN2CCOCC2)CCCCC1 | 0.37 | 1 | 0.1 | 1 | 1.4 | 0.412
O=C(CCCOc1ccccc1)Nc1nccs1 | -0.2 | 0.5 | 86.0* | 0.1 | 50.8* | -0.138
O=C(c1cccs1)N1N=C(c2ccccc2)CC1c1ccccc1 (stereo not drawn) | -1.09 | 0.1 | 68.5* | 0.3 | 95.0* | -1.16
COC(=O)c1ccc(C(=O)OC)c(NC(=O)COC(=O)C2CCCCC2)c1 | 0.85 | 0.6 | 24.7 | 0.8 | 35.3 | -0.552
CCOC(=O)c1[nH]c2ccccc2c1N=CN(CC)CC | -0.71 | 1 | 0.7 | 1 | 4.9 | 0.414
COC(=O)C1=C(N)Oc2cc(C)n(CCCn3ccnc3)c(=O)c2C1c1ccc(Cl)cc1 (stereo not drawn) | -2.17 | 0 | 99.3* | 0 | 96.6* | -1.74
CCOc1ccc(CCNC(=O)Cn2c(-c3nonc3N)nc3ccccc32)cc1OCC | 0.35 | 0.3 | 44.7 | 0.6 | 69.6* | -0.808
O=C(Nn1cnnc1)C1Cc2ccccc2CN1S(=O)(=O)c1ccc(F)cc1 (stereo not drawn) | 0.87 | 0.8 | 36.6 | 0.6 | 16.8 | 0.033
CCOc1ccc(-c2cc(C(=O)O)c3ccccc3n2)cc1 | -0.2 | 0.4 | -25.2 | 1.3 | 57.2* | -0.312
Cc1ccc(-c2nc(C#N)c(NCCN3CCCCC3)o2)cc1 | 0.42 | 0.7 | 11.8 | 0.9 | 31.2 | 0.4
CC1CCCC(n2c(=S)[nH]c3ccccc3c2=O)C1C (stereo not drawn) | -0.55 | 0.8 | 53.8* | 0.5 | 15.4 | 1.21
Cc1cc(C(=O)CSc2n[nH]c(N)n2)c(C)n1-c1cc(F)ccc1F | 0.65 | 0.5 | 76.5* | 0.2 | 54.1* | -1.15
CCn1c(-c2csc(-c3ccc(Cl)cc3)n2)n[nH]c1=S | 0.19 | 0.9 | 28.9 | 0.7 | 8.1 | /
O=C(NCCc1csc(-c2cccnc2)n1)c1cccc2ccccc12 | / | 0.1 | 78.9* | 0.2 | 86.2* | 0.0399
CN(C)S(=O)(=O)c1cccc(NC(=S)Nc2ccc(Cl)cc2Cl)c1 | 0.96 | 0.3 | 71.0* | 0.3 | 67.1* | /
CCC(CC)C(=O)Nc1cccc(-c2nc3ccccc3o2)c1 | -0.41 | 0.3 | 58.6* | 0.4 | 65.6* | -0.255
COc1ccc2nc(-c3ccc(F)cc3)sc2c1 | / | / | / | / | / | 0.0949
Cc1ccc(C(c2nnnn2Cc2cccs2)N2CCN(C(=O)c3ccco3)CC2)cc1 (stereo not drawn) | -1.25 | 0.5 | 71.1* | 0.3 | 48.3 | -0.0665
O=C(NCCc1csc(-c2ccccc2)n1)c1cccs1 | / | 0.3 | -3.5 | 1 | 73.9* | -1.16
CC(C)C[C@H](NC(=O)c1nc[nH]c1C(=O)N(C)Cc1ccccc1)C(=O)OCc1ccccc1 | / | / | / | / | / | -2.45
Cc1onc(-c2ccccc2Cl)c1C(=O)OCC(=O)c1ccc2c(c1)OCCO2 | -2.73 | 0.5 | 55.1* | 0.4 | 46.9 | /
SMILES | PTK2B oligo ant | CYP2C9 activ | CYP2C19 inh | CYP2C19 activ | CYP2C9 inhib | Cav32 inh
CCOCC(=O)Nc1cc(-c2cn3cccnc3n2)ccc1C | 0.28 | 1 | -4.1 | 1 | 3.9 | /
CCOC(=O)C(Sc1n[nH]c(N)n1)c1ccccc1 (stereo not drawn) | -0.86 | 0.8 | 16.6 | 0.8 | 18.8 | -0.0141
COC(=O)c1sc2cc(C(F)(F)F)cnc2c1-c1cccnc1 | -0.28 | 0.5 | 38.4 | 0.6 | 51.7* | 0.627
O=C(CSc1nnnn1C1CCCC1)Nc1ccc2c(c1)OCO2 | 0.02 | 0.5 | 39.2 | 0.6 | 54.8* | -0.453
CCOC(=O)N1CCC2(CC1)C(C#N)=C(N)Oc1c2c(C)nn1-c1cccc(Cl)c1 | -0.73 | 0.3 | 30.4 | 0.7 | 71.8* | -0.24
CCOC(=O)CC(NC(=O)c1cccs1)c1ccc(OCC)cc1 (stereo not drawn) | -1.68 | 0.3 | 51.8* | 0.5 | 65.4* | 0.616
NCc1ccccc1COc1ccccc1 | 1.17 | / | / | / | / | /
COC(=O)c1ccc2ccn(CC(=O)NC3CCCCC3)c2c1 | 0.29 | 0.6 | 25.5 | 0.7 | 44.2 | 0.697
C1CCC(OCCN2CCN(CCOC3CCCCC3)CC2)CC1 | -0.44 | 1.3 | -21.4 | 1.2 | -25.5 | -0.638
CC(=O)n1cc([C@H]2C=C(C(=O)N3CCN(Cc4ccccc4)CC3)O[C@@H](OCc3ccc(CO)cc3)C2)c2ccccc21 | / | / | / | / | / | 0.0131
COc1ccc(NS(=O)(=O)c2cccc(C(=O)N/N=C(\C)c3ccc(-n4ccnc4)cc3)c2)cc1 | 0.03 | 0 | 92.7* | 0.1 | 99.2* | 0.0601
CC(C(=O)N1CCc2ccccc21)N1CCc2ccccc2C1 (stereo not drawn) | 0.15 | / | / | / | / | 0.0625
COc1ccccc1N1CCN(C(=O)CCc2ccc(S(=O)(=O)NCC(C)C)cc2)CC1 | 2.09 | 0.6 | 2.2 | 1 | 39.4 | 0.645
COc1ccc(CNc2oc(-c3ccccc3)nc2C#N)cc1 | / | 0.2 | 27.1 | 0.7 | 83.6* | -1.76
COCCn1c(C)cc(C(=O)COC(=O)c2n[nH]c3ccccc23)c1C | 0.64 | 1.7 | 34.4 | 0.7 | -66.0 | -2.31
COc1ccc(-c2nc3ncccn3c2Nc2ccc3c(c2)OCCO3)cc1 | -0.31 | 1.1 | -17.1 | 1.2 | -7.2 | /
CCOC(=O)CSc1nnc(C)n1N | 0.53 | 1 | 3.2 | 1 | -2.2 | -0.468
O=C(c1sc2ccccc2c1Cl)N1CCN(c2ccc(F)cc2)CC1 | -0.37 | 2.3* | 81.7* | 0.2 | -125.7 | -3.85
Cc1ccc(CCC(=O)Nc2nccs2)o1 | -0.09 | 0.8 | 63.2* | 0.4 | 17.8 | -2.21
CCOC(=O)C1C(=O)NC(c2ccccc2)=NC1c1ccccc1 (stereo not drawn) | 0.83 | 0.7 | 30.7 | 0.7 | 25.1 | 0.169
COC(=O)c1cc(COc2ccc3c(c2)oc(=O)c2ccccc23)c(C)o1 | 0.59 | 0.5 | 51.9* | 0.5 | 49.4 | -0.427
CCn1cc(C(=O)N2CCN(c3cccc(Cl)c3)CC2)c2cc(OC)c(OC)cc2c1=O | -0.64 | 0.2 | 76.4* | 0.2 | 80.1* | 0.0817
Cc1sc2ncnc(SCc3ccco3)c2c1C | -0.33 | 1 | -5.2 | 1.1 | 1.1 | 0.853
O=S(=O)(Cc1ccccc1)N1CCN(Cc2ccc3c(c2)OCO3)CC1 | 0.39 | 0.5 | 91.0* | 0.1 | 53.5* | 0.0228
Cc1n[nH]c(C)c1Cc1ccc(C(=O)O)cc1 | 0.32 | 1.1 | -4.4 | 1 | -6.2 | -0.0677
CCOc1ccc(N2CC(C(=O)Nc3ccc(S(=O)(=O)Nc4ncccn4)cc3)CC2=O)cc1 (stereo not drawn) | 2.46 | 0.7 | -33.7 | 1.3 | 29.1 | 0.755
COC(=O)c1sccc1NC(=O)CN(C)NS(=O)(=O)c1ccc([N+](=O)[O-])cc1 | -0.26 | 0.9 | 1.7 | 1 | 11.6 | 0.0787
COc1ccc(N2CCN(C(=O)CSc3nnc(-c4cccnc4)n3-c3ccc(F)cc3)CC2)cc1 | -0.28 | / | / | / | / | 1.37
